Data from the supplement of paper PMC7530171.
Counter-ions that a name gives are not always drawn. ± gives the standard deviation.

system: THP-1; experiment: THP-1 cell loss relative to DMSO control; higher = more host cell loss (toxicity); extreme values may be limits of the assay; conditions: 10 µM; 4 days; infection: M. tuberculosis H37Rv
Description: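 OICR kinase inhibitor library screened in duplicate at 10 uM against M. tuberculosis-infected THP-1 macrophages, 4 days at 37 C. THP-1 cell loss (cytotoxicity or loss of adherence) was quantified from Hoechst-stained nuclei counts by high-content imaging and normalised to the 1% DMSO control; 100 = complete loss of host cells.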

First: Cc1cc(C)c(/C=C2\C(=O)Nc3ccccc32)[nH]1
Second: O=C1Cc2c([nH]c3ccc([N+](=O)[O-])cc23)-c2ccccc2N1 [Alsterpaullone]
The THP-1 cell loss of the first is lower: 34.2 ± 39% for the first, 100% for the second.

O=C(C=Cc1ccccc1)NC(NC(=S)Nc1ccc(Cl)cc1)C(Cl)(Cl)Cl (stereo not given) and NCc1ccc(Nc2ncc(F)c(Nc3ccccc3)n2)cc1 [Dianilinopyrimidine_01] are within error of each other in THP-1 cell loss: 63.6 ± 52% for the first, 88.5 ± 16% for the second.

Compared with Cn1cc(C2=C(c3ccc(Cl)cc3Cl)C(=O)NC2=O)c2ccccc21, CN(C)CCCn1cc(C2=C(c3c[nH]c4ccccc34)C(=O)NC2=O)c2ccccc21 [Bisindolylmaleimide I hydrochloride] is higher in THP-1 cell loss: 15.5 ± 22% for the first, 100% for the second.

Compared with COc1cc2/c(=N/c3ccc(Br)cc3F)nc[nH]c2cc1OCC1CCN(C)CC1 [Vandetanib], COc1cc2c(Nc3ccc(NC(=O)c4ccccc4)cc3)ncnc2cc1OCCCN1CCOCC1 is lower in THP-1 cell loss: 40.7 ± 6.5% for the first, 27.2 ± 1.4% for the second.

First: Nc1nc(Nc2ccc(S(N)(=O)=O)cc2)nn1C(=O)c1c(F)cccc1F
Second: Nc1nc(Nc2ccc(S(N)(=O)=O)cc2)nn1C(=S)Nc1c(F)cccc1F [Cdk1/2 Inhibitor III]
The THP-1 cell loss of the first is higher: 100% for the first, 5.81 ± 8.1% for the second.

Cc1nc(Nc2ncc(C(=O)Nc3c(C)cccc3Cl)s2)cc(N2CCN(CCO)CC2)n1 [Dasatinib] and Cc1cc(Nc2cc(N3CCN(C)CC3)nc(Sc3ccc(NC(=O)C4CC4)cc3)n2)n[nH]1 are within error of each other in THP-1 cell loss: 34.7 ± 4.4% for the first, 22.3 ± 16% for the second.

First: CN1CCN(c2ccc3nc(-c4c(N)c5c(F)cccc5[nH]c4=O)[nH]c3c2)CC1 [Dovitinib]
Second: NC(=O)c1ccc2nc(-c3ccc(Oc4ccc(Cl)cc4)cc3)[nH]c2c1 [Chk2 Inhibitor II]
The THP-1 cell loss of the first is higher: 100% for the first, 48.8 ± 4.4% for the second.

Going from Nc1ncnc2nc(-c3ccc(N4CCOCC4)nc3)cc(-c3cccc(Br)c3)c12 [ABT-702 dihydrochloride] to Cc1nc(N)sc1-c1ccnc(Nc2ccc(N3CCOCC3)cc2)n1, the THP-1 cell loss rises from 24.4 ± 13% to 74.97 ± 0.66%.

O=c1[nH]ccc2c(S(=O)(=O)N3CCCNCC3)cccc12 [HA 1100 hydrochloride] and O=S(=O)(c1cccc2cnccc12)N1CCCNCC1 [Fasudil HCl] are within error of each other in THP-1 cell loss: 0% for the first, 0.204 ± 0.29% for the second.

First: O=C(Nc1nc2ccccc2n1CCN1CCOCC1)c1cccc([N+](=O)[O-])c1 [IRAK-1/4 Inhibitor I]
Second: CCc1nc(-c2cccc(C)c2)c(-c2ccnc(NC(=O)c3ccccc3)c2)s1
The THP-1 cell loss of the first is lower: 2.5 ± 3.5% for the first, 23.2 ± 2.1% for the second.

COc1cccc(-c2cc(=O)c3ccccc3o2)c1N and c1ccc(-c2n[nH]c3c2oc2ccccc23)cc1 are within error of each other in THP-1 cell loss: 26.7 ± 35% for the first, 9.81 ± 5.6% for the second.

CN(C)Cc1cccc(N=C(c2ccccc2)c2c(O)[nH]c3cc(C(=O)N(C)C)ccc23)c1 and Cc1ccccc1C(=O)c1ccc(Nc2ccc(Br)cc2N)cc1Cl are within error of each other in THP-1 cell loss: 23.9 ± 0.5% for the first, 16.5 ± 23% for the second.

First: Cn1cnc2c(NCc3ccccc3)nc(NCCO)nc21 [Olomoucine]
Second: CC[C@H](CO)Nc1nc(NCc2ccccc2)c2ncn(C(C)C)c2n1 [Roscovitine]
The THP-1 cell loss of the first is lower: 3.14 ± 4.4% for the first, 53.5 ± 2.5% for the second.

CCN(CCCOc1ccc2c(Nc3cc(CC(=O)Nc4cccc(F)c4)[nH]n3)ncnc2c1)CCOP(=O)(O)O and Cc1c(NC(=O)OC[C@@H]2COCCN2)cn2ncnc(Nc3ccc4c(cnn4Cc4cccc(F)c4)c3)c12 are within error of each other in THP-1 cell loss: 7.93 ± 5.5% for the first, 16.7 ± 9.5% for the second.

Compared with CCN(CC)CCCCN1c2ccccc2Oc2ccc(Cl)cc21 [10-DEBC hydrochloride], Cc1cc(C(=O)Nc2cc(Nc3ccc4c(/C=C/c5ccccn5)n[nH]c4c3)ccc2F)n(C)n1 is higher in THP-1 cell loss: 29.4 ± 13% for the first, 54.6 ± 11% for the second.

NC(=O)Nc1cc(-c2cccc(F)c2)sc1C(=O)N[C@H]1CCCNC1 and COc1cc2nccc(Oc3ccc(NC(=O)C4(C(=O)Nc5ccc(F)cc5)CC4)cc3)c2cc1OC are within error of each other in THP-1 cell loss: 84.2 ± 22% for the first, 83.9 ± 4.8% for the second.

COc1ccc(-c2ccc3c(N4CCOCC4)nc(N4C[C@@H](C)O[C@@H](C)C4)nc3n2)cc1CO and CC[C@H](Nc1ncnc2[nH]cnc12)c1nc2cccc(F)c2c(=O)n1-c1ccccc1 are within error of each other in THP-1 cell loss: 53.5 ± 18% for the first, 35.9 ± 6.3% for the second.

First: Cc1ccc2nc(NCCN)c3ncc(C)n3c2c1
Second: Cc1ccc(S(=O)(=O)Nc2nc3ccccc3nc2Nc2ccc3nsnc3c2)cc1
The THP-1 cell loss of the first is higher: 100% for the first, 40.9 ± 5.2% for the second.

Going from O=S(=O)(NCCNC/C=C/c1ccc(Br)cc1)c1cccc2cnccc12 [H 89 dihydrochloride] to NC(=O)c1sc2c([N+](=O)[O-])cc(C(F)(F)F)cc2[n+]1[O-] [Cyclapolin 9], the THP-1 cell loss rises from 10 ± 2.1% to 35.6 ± 12%.

Compared with C=CC[C@@H]1/C=C(\C)C[C@H](C)C[C@H](OC)[C@H]2O[C@@](O)(C(=O)C(=O)N3CCCC[C@H]3C(=O)O[C@H](/C(C)=C/[C@@H]3CC[C@@H](O)[C@H](OC)C3)[C@H](C)[C@@H](O)CC1=O)[C@H](C)C[C@@H]2OC, CC(C)CC(=O)Nc1n[nH]c2c1CN(C(=O)C1CCN(C)CC1)C2(C)C is higher in THP-1 cell loss: 0% for the first, 100% for the second.
